Results as given in PubChem BioAssay (Tox21).
Results filed as inconclusive are left out. Where a call stands in place of a potency, no number is given. Calls of active or inactive are those of the source. Calls come from the whole dose curve; as a rule, active = well fitted cell-killing curve with a large enough effect in the repeat runs; inconclusive = weak or mixed curves, or effect the other way; inactive = no such curve, though single readings can be large or run the other way.

assay: qHTS assay to identify small molecule agonists of the RXR signaling pathway - cell viability counter screen (AID 1159529); settings: RXR-alpha-bla HEK293T viability, CellTiter-Glo, 16 h; series mostly up to 76.8 µM; note: nearly all actives have a fitted effect of over 50% in size
Text: National Center for Advancing Translational Sciences [NCATS]
NIH Chemical Genomics Center [NCGC]
U.S. Environmental Protection Agency [EPA]
National Institutes of Environmental Health Sciences [NIEHS]
National Toxicology Program [NTP]
U.S. Food and Drug Administration [FDA]
The Retinoid X receptor (RXR), a nuclear hormone receptor expressed in liver, spleen, placenta, epidermis, central nervous system. These receptors are able to form homo and heterodimers with other nuclear receptors and due to this heterodimerizing ability, RXR functions as master regulators producing diverse physiological effects. Three subtypes of RXR exist; alpha, beta and gamma. Retinoid X receptor alpha (RXR-alpha) has potential roles in metabolic signaling pathways, skin alopecia, dermal cysts, cardiac development, insulin sensitization etc. Therefore screening environmental chemicals on RXR-alpha signaling can be used for the studies focused on such therapeutic applications. For quantification of RXR-alpha ligands signaling, GeneBLAzer RXR alpha-UAS-bla HEK 293T (Life Technologies, Carlsbad, CA) cells containing a beta-lactamase reporter-gene under control of Retinoid X receptor-alpha response element were used to screen Tox21 10K library. The cytotoxicity of the Tox21 compound library against the RXR-alpha HEK 293T cell line was tested in parallel by measuring cell viability using CellTiter-Glo assay (Promega Corporation, Madison, WI) in the same wells.
Tox21 Assay Protocol Summary:
RXR-alpha HEK 293T cells were dispensed at 2,000 cells/6 uL of assay medium containing 2% charcoal-stripped FBS using a Multidrop Combi (ThermoFisher Scientific, Waltham, MA) dispenser. The assay was performed in black wall/clear-bottom 1536-well plates (Greiner Bio-One North America Inc. Monroe, NC). Tetraoctyl ammonium bromide was used as a positive control in the cytotoxicity screen. After the assay plates were incubated at 37 C and 5% CO2 for 5 hr, 23 nL of compounds dissolved in DMSO, positive control or DMSO only were transferred to the assay plate by a Pintool station (Kalypsys, San Diego, CA). The assay plates were incubated at 37 C and 5% CO2 for 16 hr. One uL of LiveBLAzer B/G FRET substrate (Life Technologies) was added using a Flying Reagent Dispenser (FRD) (Aurora Discovery, San Diego, CA) and the plates were incubated at room temperature for 2 hr. Fluorescence intensity (405 nm excitation, 460/530 nm emission) was measured using an Envision plate reader (PerkinElmer, Shelton, CT). For cytotoxicity, 4 uL/well of CellTiter-Glo reagent was added into the assay plates using an FRD. After 30 min incubation at room temperature, the luminescence intensity was measured using a ViewLux plate reader (PerkinElmer).
Potency is the fitted concentration of half-maximal effect.

Row | Compound | Potency | activity change, negative = cytotoxicity
1 | c1ccc(-c2nc[nH]c2-c2ccccc2)cc1 | inactive | –
2 | CCOC(=S)SSC(=S)OCC | inactive | –
3 | C=CC(C)(CCC=C(C)C)OC(=O)c1ccccc1 (stereo not given) | inactive | –
4 | CC(C)(C)c1cc(CCC(=O)OCC(COC(=O)CCc2cc(C(C)(C)C)c(O)c(C(C)(C)C)c2)(COC(=O)CCc2cc(C(C)(C)C)c(O)c(C(C)(C)C)c2)COC(=O)CCc2cc(C(C)(C)C)c(O)c(C(C)(C)C)c2)cc(C(C)(C)C)c1O | inactive | –
5 | NC[C@H]1O[C@H](O[C@H]2[C@H](O)[C@@H](O[C@H]3O[C@H](CO)[C@@H](O)[C@H](N)[C@H]3O)[C@H](N)C[C@@H]2N)[C@H](O)[C@@H](O)[C@@H]1O | – | -2.14% [at 6.97 µM] (inactive)
6 | CC(C)=CCCC(C)CC=O (stereo not given) | inactive | –
7 | COc1ccc2[nH]c(S(=O)Cc3ncc(C)c(OC)c3C)nc2n1 (stereo not given) | inactive | –
8 | CN(C)CCCNCCCN | 48.8 µM (active) | –
9 | O=S1(=O)N=C(O)c2ccccc21 | inactive | –
10 | O=C1[C@H](CC[C@H](O)c2ccc(F)cc2)[C@@H](c2ccc(O)cc2)N1c1ccc(F)cc1 | inactive | –
11 | Cc1occc1S | inactive | –
12 | CCCOc1ccc2nc(NC(=O)OC)[nH]c2c1 | inactive | –
13 | CC(=O)N(CC(=O)N(C)C)c1ccccc1 | inactive | –
14 | COc1ccc(OC)c(OC)c1 | inactive | –
15 | CCCCOCCOCCOCCOCCO | inactive | –
16 | CC(=O)NCCCS(=O)(=O)O | inactive | –
17 | CCc1nn(C2CCCCC2)c2cc(C3(C#N)CCC(C(=O)O)CC3)ccc12 (stereo not given) | inactive | –
18 | CC(C)(C)C1CCCCC1O (stereo not given) | inactive | –
19 | Nc1cnn([C@@H]2O[C@H](CO)[C@@H](O)[C@H]2O)c(=O)n1 | inactive | –
20 | CN(c1nccc(=O)[nH]1)C1CCN(c2nc3ccccc3n2Cc2ccc(F)cc2)CC1 | inactive | –

Row | Compound | Potency | activity change, negative = cytotoxicity
21 | C=Cc1c(C)c2cc3[nH]c(cc4nc(cc5nc(cc1[nH]2)C(C)=C5CCC(=O)O)C(CCC(=O)O)=C4C)c(C)c3C=C | inactive | –
22 | CN1CCN(C2=Nc3cc(Cl)ccc3Nc3ccccc32)CC1 | inactive | –
23 | O=C(O)COC(=O)Cc1ccccc1Nc1c(Cl)cccc1Cl | inactive | –
24 | Cn1c(NCCN(CCO)CCCc2ccc([N+](=O)[O-])cc2)cc(=O)n(C)c1=O | inactive | –
25 | O=C(O)/C=C/c1cnc[nH]1 | inactive | –
26 | Cc1cc(NC(=O)C(=O)O)cc(C)c1Oc1ccc(O)c2c1CCC2 | inactive | –
27 | CC(C)NCC(O)COc1ccc(CC(N)=O)cc1 (stereo not given) | inactive | –
28 | CCCCCCCCCCCCCCC1CO1 (stereo not given) | inactive | –
29 | CCCCOC(=O)c1ccccc1C(=O)OCC(CC)CCCC (stereo not given) | inactive | –
30 | OCC1CC2CC1C1CCC(CO)C21 (stereo not given) | inactive | –
31 | CCN(CC)C(C)=O | inactive | –
32 | O=C(CCN1CCN2CCCC2C1)N1c2ccccc2Sc2ccc(Cl)cc21 (stereo not given) | – | -22.2% [at 15.8 µM] (inactive)
33 | CN(C(=O)CCCOc1ccc2[nH]c(=O)ccc2c1)C1CCCCC1 | inactive | –
34 | CCCCCCOC(=O)CCC | inactive | –
35 | N[C@H]1C(O)O[C@H](CO)[C@H](O)[C@@H]1O (stereo not given in full) | inactive | –
36 | CC(=O)CC(=O)c1ccccc1 | inactive | –
37 | CCCCCOC(=O)COc1cc(N2C(=O)C3=C(CCCC3)C2=O)c(F)cc1Cl | inactive | –
38 | NC1CCN(c2nc3c(cc2F)c(=O)c(C(=O)O)cn3-c2ccc(F)cc2F)C1 (stereo not given) | inactive | –
39 | Cc1ccccn1 | inactive | –
40 | FC(F)(F)C(F)(F)C(F)(F)C(F)(F)C(F)(F)C(F)(F)CCI | inactive | –
